Smad3 FoxH1 inh – Smad3/FoxH1 peptide binding inhibitors, primary screen, biochemical, TR-FRET | Mothers against decapentaplegic homolog 3 (Homo sapiens), P84022 | TR-FRET Smad3/Dy647-FoxH1 peptide binding, europium anti-His | inhibition, % at 25 µM | actives 0.29% (n = 88,000);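 active = compounds that reduce the energy-transfer binding signal between the protein and its labelled peptide by more than half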;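 note: 0% = Smad3 plus labelled peptide maximal FRET and 100% = peptide-only background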
ERa coact pot – enhancers of ERα–SRC-1 coactivator binding, primary screen, biochemical, TR-FRET, ERα LBD, low estradiol; AID 639, 2007; actives 1.3% (n = 86,000); coactivator binding (% of control), % at 25.6 µM; Estrogen receptor (Homo sapiens), P03372; TR-FRET ERalpha-LBD/SRC-Cy5 coactivator binding, 2 h; 100 = basal binding, no effect; in the data active = activity above about 200%;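 note: binding measured in presence of low estradiol as agonist stimulus; 0% = peptide alone without receptor and 100% = receptor with peptide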
ERa SRC1 inh – ERα–SRC-1 coactivator interaction inhibitors, primary screen, biochemical, TR-FRET, ERα LBD, estradiol-bound; Estrogen receptor (Homo sapiens), P03372; TR-FRET ER-alpha LBD / SRC-1 peptide; actives 1.7% (n = 86,000); inhibition, % at 25.6 µM; in the data active = inhibition above about 50%;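 note: 0% = receptor plus peptide control and 100% = peptide only without receptor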
ERb coact inh – inhibitors of ERβ-SRC1 coactivator interaction, primary screen, biochemical, TR-FRET, ERβ LBD, SRC-1 peptide | Estrogen receptor beta (Homo sapiens), Q92731 | TR-FRET ER-beta LBD / SRC1-Cy5 peptide binding; receptor agonist-loaded with 1 µM estradiol | inhibition, % at 25.6 µM | actives 1.3% (n = 86,000);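 active = compounds whose percent inhibition of the receptor-coactivator binding signal exceeds about 50% in the single-dose screen, limit read from the data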;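 note: 0% = receptor plus peptide wells without compound and 100% = peptide-only wells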
Target sequence (Q92731 whole entry, looked up, the tested form may be a part): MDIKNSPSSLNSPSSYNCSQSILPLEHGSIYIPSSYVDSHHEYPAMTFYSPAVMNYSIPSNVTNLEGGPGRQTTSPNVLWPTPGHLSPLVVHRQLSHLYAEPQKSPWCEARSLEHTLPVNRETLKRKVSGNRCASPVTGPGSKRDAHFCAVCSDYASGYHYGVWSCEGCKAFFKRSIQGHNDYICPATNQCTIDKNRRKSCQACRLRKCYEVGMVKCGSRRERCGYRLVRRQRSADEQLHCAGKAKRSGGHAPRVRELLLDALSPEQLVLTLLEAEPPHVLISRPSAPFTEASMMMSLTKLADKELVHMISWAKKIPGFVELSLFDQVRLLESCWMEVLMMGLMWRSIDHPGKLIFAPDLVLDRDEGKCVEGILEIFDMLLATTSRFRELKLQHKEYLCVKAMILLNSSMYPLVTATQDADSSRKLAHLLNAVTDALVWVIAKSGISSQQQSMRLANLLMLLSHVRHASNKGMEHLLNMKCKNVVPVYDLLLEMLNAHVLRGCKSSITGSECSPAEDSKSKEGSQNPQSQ
Candida biofilm – clotrimazole potentiators killing Candida biofilms, primary screen, with clotrimazole, Alamar Blue | C. albicans biofilm + clotrimazole | inhibition, % at 6 µM | actives 0.14% (n = 85,000) | AID 834, 2007;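 active = inhibition above 20%; inactive = inhibition below 20%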;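 note: preformed 24 hr biofilms exposed to compound for 48 hr; 0% = biofilm without compound and 100% = blank killed by clotrimazole plus chlorhexidine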
* marks the source's active call; other numbers are inactive results; / = not tested or not shown; [ ] = dose if it differs, or a comment. Hits are enriched below; roughly 3.8% of the tested compounds scored in any of these assays.

SMILES	Smad3 FoxH1 inh	ERa coact pot	ERa SRC1 inh	ERb coact inh	Candida biofilm
N#Cc1cc2ccccc2nc1SCc1cccnc1	4	306*[fluorescence artefact?]	-3	-3	8
COc1cc(/C=c2\sc3nc(-c4ccncc4)nn3c2=O)ccc1OC(C)=O	84*[fluorescence artefact?]	59	68*	45	4
O=C(NCCc1ccccc1)C1CCN(S(=O)(=O)c2cccnc2)CC1	4	114	58*[fluorescence artefact?]	-3	22*
c1ccc(OCc2nnc3sc(C4COc5ccccc5O4)nn23)cc1 (centres undefined)	-4	106	58*	60*	4
NC(=O)NOC[C@@H]1NC(=O)NC1=O	8	/	/	/	/
CO/N=C/NC(=O)NOCc1ccc(Cl)cc1Cl	-10	92	7	9	7
Fc1cccc(Nc2nc3ccccc3n3nnnc23)c1	-1	107	-7	-4	8
CC(=O)Nc1nc2n(n1)C(c1ccccc1)C=C(c1ccccc1)N2 (centres undefined)	-8	100	-1	12	4
Cc1nn(C)c(C)c1N=Cc1c(O)ccc2ccccc12	8	96	-4	68*[fluorescence artefact?]	9
COC(=O)c1cc(=O)n(CCc2ccc(OC)cc2)c(=Nc2ccc(F)c(Cl)c2)s1	-2	114	5	8	9
COc1ccc(C2C=C(c3ccc(Cl)cc3)Nc3nc(NC(C)=O)nn32)cc1 (centres undefined)	4	172	70*	22	1
Cc1ccc(OCc2nnc(SCC(=O)Nc3sc(C)c(C)c3C#N)n2C)cc1	9	250*	15	10	9
COc1ccc(C)cc1NC(=O)c1cc2c(CO)cnc(C)c2oc1=N	49	239*[fluorescence artefact?]	-28	14	0
NNC(=O)CS(=O)(=O)Nc1ncccn1	42	/	/	/	/
CCC(=O)NCc1cc(-c2nn(C)c(=O)c3ccccc23)ccc1C	-15	115	-3	-7	4
Clc1ccc2nc(CSc3nnc(-c4c[nH]c5ccccc45)o3)cn2c1	11	261*[fluorescence artefact?]	31	42	5
N#Cc1c(SCC(=O)Nc2nccs2)nc2c(c1-c1ccco1)CCCC2	12	83	64*	37	6
CCOC(=O)CSc1nc2cc(OC)ccc2cc1C#N	15	347*[fluorescence artefact?]	13	38	6
O=C(CSc1ccccn1)c1ccc2c(c1)OCO2	-10	122	0	2	4
O=C(NCc1ccccc1)c1ccc(/C=N/O)nc1	0	130	-4	-10	4
CCc1nc(SCC(=O)Nc2cc(C)on2)c2c(C)c(C)sc2n1	-17	234*[fluorescence artefact?]	9	27	5
CNC(=O)C1CC(=O)N(CCc2ccc(OC)cc2)C(=Nc2ccc(OC)cc2)S1 (centres undefined)	-2	103	-3	-5	4
CCN(CC)c1ccc(NC(=O)c2cccnc2)c(C)c1	-21	104	-9	-11	5
COC(=O)c1ccc(Cl)c(NC(=O)NC2CCCCC2)c1	5	244*[fluorescence artefact?]	44	27	11
C=CCn1c(=O)/c(=C2/SC(C)=C(C)N2CC)s/c1=C1/C(=O)N(C)C(=S)N1c1ccccc1	0	104	-2	-6	6
SMILES	Smad3 FoxH1 inh	ERa coact pot	ERa SRC1 inh	ERb coact inh	Candida biofilm
C#CCOCCCC(=O)O	36	/	/	/	/
NCCSC[C@H](N)C(=O)O	3	/	/	/	/
Cc1nnc(SCC(=O)N2CC(=O)Nc3ccccc32)n1-c1ccccc1	8	116	-3	1	1
COc1ccc(N2CCn3c2nc2c3c(=O)n(CCCc3ccccc3)c(=O)n2C)cc1	21	33	87*[fluorescence artefact?]	43	5
c1ccc(-n2ncc3c(N4CCN(c5ccccn5)CC4)nc(N4CCOCC4)nc32)cc1	5	220*[fluorescence artefact?]	19	7	9
Cc1ccc(NC2c3ncccc3C(=O)N2c2ccccc2C)cc1C (centres undefined)	11	543*[fluorescence artefact?]	-45	21	1
OC(c1ccccc1)c1nc2ccccc2s1 (centres undefined)	3	112	-4	3	9

Screening data from PubChem BioAssay.
